# Source: PubChem BioAssay
# ELG1 genotox – genotoxicity induction in ELG1-luciferase HEK293T cells | HEK293T ELG1-luciferase reporter, luminescence, 16 h | Potency, µM (highest dose often 46 µM), for the others: top-dose activity change, positive = activation, usual class: activators | 330,000 tested, 1.3% active | AID 504466; further: % of control where 0% means no effect; nearly all actives have a fitted effect of over 60% in size
#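 DMSO vehicle served as control against compound-treated ELG1-luciferase HEK293T cells; exposure lasted 16 hr at 37 °C and 5% CO2, followed by ONE-Glo luminescence detection after 30 min.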
# FLuc modulator – inhibits or activates purified firefly luciferase, miR-21 counter-screen; P08659; purified FLuc, Km substrates, luminescence inhibition; Potency, µM (titrated, usually from 57.5 µM), for the others: at the top dose activity change, negative = inhibition, most hits filed as inhibitors; 360,000 tested, 6.9% active; AID 588342;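 further: plate controls were vehicle for no effect and reference inhibitor for full effect; nearly all actives have a fitted effect of over 55% in size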
# Target sequence (P08659 whole entry, looked up): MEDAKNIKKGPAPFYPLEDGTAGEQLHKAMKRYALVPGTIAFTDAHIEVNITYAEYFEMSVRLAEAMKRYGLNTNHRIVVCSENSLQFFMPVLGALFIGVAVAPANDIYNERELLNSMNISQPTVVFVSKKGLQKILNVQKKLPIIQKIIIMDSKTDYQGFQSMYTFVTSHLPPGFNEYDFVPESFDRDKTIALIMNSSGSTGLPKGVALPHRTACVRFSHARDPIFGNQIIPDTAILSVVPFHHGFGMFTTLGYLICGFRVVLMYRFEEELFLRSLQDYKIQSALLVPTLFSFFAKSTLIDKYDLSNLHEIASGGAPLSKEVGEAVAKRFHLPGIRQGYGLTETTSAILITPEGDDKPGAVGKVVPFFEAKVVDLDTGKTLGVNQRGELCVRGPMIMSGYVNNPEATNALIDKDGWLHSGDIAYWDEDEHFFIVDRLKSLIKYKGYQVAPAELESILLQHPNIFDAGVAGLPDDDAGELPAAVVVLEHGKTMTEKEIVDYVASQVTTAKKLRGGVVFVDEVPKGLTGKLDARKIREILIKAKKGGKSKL
#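 Biochemical qHTS of compounds, final roughly 60 µM downward over six points, against 10 nM purified firefly luciferase using Km concentrations of substrates (10 uM D-luciferin, 10 uM ATP) in Tris acetate pH 7.5 buffer; luminescence output.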
# SMN2 splice up – enhancers of SMN2 splice variant expression; HEK293 SMN2-luciferase splicing reporter, luminescence, 30-36 h; Potency, µM (titrated, usually from 46.1 µM), for the others: at the highest dose activity change, positive = activation, actives largely listed as activators; 210,000 tested, 2.8% active; AID 1458; further: % of control where 0% means no effect; nearly all actives have a fitted effect of over 55% in size
#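 qHTS luciferase splicing reporter: luminescence rises when SMN2 exon 7 is included in transfected HEK293 cells. Compound exposure lasted 30-36 h at 37C, with 4.5 mM final sodium butyrate as control, followed by a ONE-Glo read.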
# ELG1 DNA repair – blocks ELG1-dependent DNA repair in HEK293T cells; HEK293T ELG1-luciferase reporter, luminescence, 16 h; DNA damage induced by 5-fluorouridine; Potency, µM (titrated, usually from 46.1 µM), without a hit: at the top dose activity change, negative = inhibition, most hits filed as inhibitors; 330,000 tested, 2.3% active; AID 504467; further: on the % scale 0 is the no-effect control and ±100 the full control effect; nearly all actives have a fitted effect of over 55% in size
#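 Luminescence from the luciferase reporter, measured 30 min after ONE-Glo reagent at room temperature, was the read-out. Beforehand, 2,000 cells per well were exposed for 16 hr at 37 °C to 5-fluorouridine together with compound or vehicle.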
# NPC1 prom act – activators of NPC1 promoter | Huh7 NPC1 promoter luciferase reporter, 24 h | Potency, µM (top dose mostly 9.22 µM), for the others: top-dose activation, hits mostly activators | 320,000 tested, 2.4% active | AID 485313; further: % of control where 0% means no effect; nearly all actives have a fitted effect of over 60% in size
#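 Stable NPC1-promoter luciferase Huh7 line; cpd (DMSO) 24 h, 37 °C, 5% CO2; Amplite luciferase reagent 10 min RT; luminescence readout. qHTS format.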
# Rab9 promoter act – activators of Rab9 promoter; 320,000 tested, 2.8% active; Potency, µM (series often up to 9.22 µM), inactives show top-dose activation, negative = inhibition, hits mostly activators; Huh7 Rab9 promoter-luciferase reporter, luminescence, 24 h; AID 485297; further: % of control where 0% means no effect; nearly all actives have a fitted effect of over 60% in size
#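 Promoter activation is measured as luciferase luminescence in Huh7 cells stably transfected with a Rab9 promoter–luciferase construct, following 24 h compound exposure at 37 °C and 10 min reagent incubation at ambient temperature.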
# Numbers without * were called inactive; u = inconclusive; x = not tested or not shown; [ ] = dose if it differs, or a comment. Sampled rows, rich in hits. Any-hit rate of the full collection: about 9.3%. The call rests on the fitted dose curve; in most records, active means well fitted curve in the direction sought with a large enough effect; inconclusive means small, poorly fitted or top-dose-only effect, or another doubt; inactive means no such curve, though single readings can be large; an effect the other way counts as inactive or inconclusive. Potency means the concentration at half of the fitted maximal effect.
SMILES,ELG1 genotox,FLuc modulator,SMN2 splice up,ELG1 DNA repair,NPC1 prom act,Rab9 promoter act
Cc1cc(=O)[nH]c2c(C)cc(S(=O)(=O)Nc3ccc(O)cc3)cc12,7.7%,-2.1%,x,-0.2%,-2.8%,-5.7%
CC(C)c1ccc(C(=O)NCc2ccc(Cl)cc2)cc1,23.5%,u,15.8µM*,u,14.2%,u
O=C(Nc1ccc2c(c1)OCCO2)c1cccc(Cl)c1Cl,2.59µM*,7.57µM*,x,u,3.55µM*,1.58µM*
O=C1C(Nc2ccccc2)=CC(=O)c2ncccc21,x,x,-113.9%,x,x,x
O=C(Nc1ccc(Cl)cc1C(F)(F)F)c1ccccc1Cl,-0.6%,u,4.6%,u,6.1%,17.8%
O=C(NCC1CCN(c2ccc(S(=O)(=O)N3CCOCC3)cc2)CC1)Nc1ccccc1,-9.5%,-0.4%,x,14.6µM*,-1.8%,-0.7%
Cc1ccc(C(=O)O)c(C(=O)Nc2nc(C)cs2)c1,1.0%,-1.3%,-7.6%,-3.8%,-0.1%,-1.4%
Cc1ccc(NC(=O)C(=O)c2cn(CC(=O)N3CCCCC3)c3ccccc23)cc1,-1.4%,9.53µM*,4.4%,-10.7%,1.2%,-2.3%
O=C(Cn1nc(-c2ccccc2)ccc1=O)N1CCCCC1,0.7%,-2.5%,x,9.4%,-1.8%,1.9%
Cc1cc(CSCc2ccc(Cl)cc2)no1,-9.2%,-13.3%,x,12.7%,5.7%,3.7%
CCn1nnnc1SCC(=O)c1ccc2c(c1)OCCO2,3.1%,19µM*,-4.0%,u,u,u
O=C(O)c1cc(N/N=C2/CC(c3ccccc3)Oc3ccccc32)ccc1Cl (configuration not stated),9.8%,26.9µM*,-2.9%[1.84 µM],u,-0.9%,5.4%
Cc1ccc(NC(=O)c2ccc3nc[nH]c3c2)cc1C,u,9.53µM*,11.2µM*,u,2.82µM*,1.78µM*
COc1ccccc1NC(=O)c1csc2c1CCC(C)C2 (configuration not stated),15.8%,u,x,5.9%,u,29.4%
COc1ccc(CCN2CC(C(=O)N3CCC(OC)CC3)CCC2=O)cc1 (configuration not stated),2.4%,5.1%,x,18.2%,-0.6%,15.1%
CC1CCN(c2ccc(-c3cccc(NS(=O)(=O)c4ccc(Cl)s4)c3)nn2)CC1,x,0.849µM*,x,x,x,x
O=C(CCNS(=O)(=O)c1ccccc1C(F)(F)F)NNC(=O)C1COc2ccccc2O1 (configuration not stated),-2.0%,7.8%,x,7.3%,-0.3%,0.0%
CCN(CC)CCn1c2ccccc2c2nc3ccccc3nc21,u,21.3µM*,x,u,u,u
CC(C)(C)CC(=O)Nc1ccc(-c2nnc3n2CCCCC3)cc1,3.2%,1.1%,x,-2.9%,-3.4%,7.5%
CC(=O)Nc1ccc(Nc2ccccc2)cc1,6.6%,-20.5%,x,u,2.4%,1.8%
Cc1ccccc1NC(=O)Cn1nnc(-c2ccc(N3CCOCC3)cc2)n1,19.5%,u,22.6%,21.0%,-2.6%,24.9%
CC1CC1c1ccc(/C=C(\C#N)C(=O)Nc2cc(Cl)ccc2Cl)o1 (configuration not stated),-1.9%,1.2%,8.7%,-0.1%,-1.6%,-3.8%
COc1ccc(-c2cc3nc(CCl)[nH]c(=O)c3s2)cc1,u,0.12µM*,x,u,u,u
C/C(=N\NC(=O)c1ccccc1[N+](=O)[O-])c1ccc(Br)s1,2.9%,1.5%,-0.5%,-3.4%,-1.9%,-3.4%
COc1ccc(NC(=O)CN2CCCCC2)c([N+](=O)[O-])c1,7.3%,u,29.3%,u,24.2%,10.7%
SMILES,ELG1 genotox,FLuc modulator,SMN2 splice up,ELG1 DNA repair,NPC1 prom act,Rab9 promoter act
COc1ccc(Cn2c(=O)[nH]c3cc(C(=O)N4CCN(c5ccccc5OC)CC4)ccc3c2=O)cc1,-27.6%,0.5%,x,20.6µM*,-17.2%,-2.8%
COc1cccc(C(=O)Nc2cccc(-c3cn4c(C)csc4n3)c2)c1OC,x,7.57µM*,x,x,x,x
CCN(CC(=O)Nc1ccc(NC(C)=O)cc1)CC(=O)Nc1cc(C)on1,-2.0%,x,x,7.0%,-3.2%,3.0%
O=C(/C=C/c1ccccc1Cl)NCCc1ccccc1,10.0%,19µM*,u,u,u,u
Cc1cc(Nc2cnc3ccccc3n2)n(-c2ccccc2)n1,-3.0%,u,-23.3%,-10.5%,-1.1%,-0.6%
Cc1ccc(C)c(NC(=O)CCn2nc(C)c3c(C)n(-c4ccccc4)nc3c2=O)c1,x,-7.9%,x,x,x,x
O=C(OCC(=O)N1CCCCCC1)c1ccc[nH]c1=O,0.2%,x,x,12.1%,x,x
Cc1ccc(C(=O)OCC(=O)N2CCCCCC2)c(O)c1,13.5%,12µM*,x,u,u,2.82µM*
Cc1ccc(NC(=O)c2ccc(CSc3nnc(-c4ccncc4)n3C)cc2)c(C)c1,-0.9%,u,-3.9%,-10.0%,-3.2%,-0.1%
CCc1ccc(NC(=O)C(C)n2nc(C)c([N+](=O)[O-])c2C)cc1 (configuration not stated),0.2%,2.1%,-2.1%,12.1%,-6.6%,-1.3%
CCCCNS(=O)(=O)c1ccc2nc(SCC(=O)c3ccccc3OC)[nH]c2c1,-10.7%,0.6%,-24.7%,20.6µM*,-2.5%,-4.8%
CNc1nc(-c2ccc(Cl)cc2)cs1,u,6.75µM*,19.9%,u,2.82µM*,2.82µM*
O=C(/C=C/c1ccccc1Cl)Nc1ccc(-c2nnc3n2CCCCC3)cc1,-7.4%,-17.8%,-26.5%,18.4µM*,-1.6%,-4.4%
O=C(NCc1ccccc1)c1onc(CSc2ccccc2)c1C(=O)NCC1CC1,-14.2%,-4.3%,x,23.1µM*,-7.5%,-6.0%
Cc1c(NC(=O)C(C)OC(=O)CCOc2ccccc2)c(=O)n(-c2ccccc2)n1C (configuration not stated),-4.1%,-0.1%,x,-4.4%,-3.8%,3.1%
Cc1ccc(Oc2ccc(-c3nc(N)nc(N)n3)cc2)cc1,16.3%,u,-9.8%,1.8%,-2.9%,-3.0%
